These results are taken from PubChem BioAssay (NCI).

Holding throughout (assay): NCI-60 one-dose screen, 48 h (100 = growth as untreated, 0 = no growth, -100 = all killed)
Details in all cases: 10 µM unless noted

Test [1] has as its system SN12C renal.
The subject of test [2] is UO-31 renal.
The subject of test [3] is TK-10 renal.
In test [4] the test system is ACHN renal.
Test [5] relates to CAKI-1 renal.
Test [6] concerns A498 renal.
Test [7] concerns CCRF-CEM leukemia.
For test [8], the system named is MOLT-4 leukemia.

Molecules are shown by their SMILES. The panel holds about 83,000 compounds, 20% with a hit somewhere; the sample as a whole holds those more often.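 Interpretation: 100, growth as untreated; towards 0, rising growth inhibition; 0, no net growth; 0 to -100, cell death. Compounds scoring below 10 were considered active.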 Unmarked numbers belong to inactive results. Activity calls are given as the source filed them.

For the compound `O=C(CI)NCCNc1cccc2c(S(=O)(=O)O)cccc12`, the growth in test [1] was 94.7%; in test [2] it was 93.4%; in test [3], 111%; in test [4], 107%; in test [5], 109%; in test [6] it was 92.7%. Also, the growth in test [7] was 100%; in test [8] it was 98.3%.
For `CCCCn1c(C)nc2ccc(Nc3nc(Cl)nc4nc[nH]c34)cc21`, the growth in test [1] is 74.6%; in test [2] it was 57.8%; in test [3], 67.3%; in test [4], 79%; in test [5] it was 60.5%; in test [6], -0.303% (active). For the same compound, the growth in test [7] is 53%; in test [8], 37.9%.
`CC(=O)c1c(C)nc(-c2cc(C)cc(Cl)c2)nc1-c1cccc(Oc2ccccc2)c1`: the growth in test [1] was 80.1%; in test [2], 85.2%; in test [3], 93.6%; in test [4] it was 99.6%; in test [5], 68.2%; in test [6] it was 41.3%. Further, the growth in test [7] is 32.5%; in test [8] it was 27.9%.
For the compound `COc1ccc(-c2nc(-c3ccccc3OCc3ccccc3OC)nc(C)c2C(C)=O)cc1`, the growth in test [1] is 85.1%; in test [2], 64.3%; in test [3], 103%; in test [4], 87%; in test [5], 73.3%; in test [6], 79.1%. The growth in test [7] was 73.1%; in test [8], 62.4%.
On to `COC1=CC(c2ccc[nH]2)=N/C1=C\c1[nH]c(C)c(C(=O)CCCCCCCCC(=O)O[C@H]2CC[C@H]3C4CCc5cc(O)ccc5C4CC[C@]23C)c1C` (stereo partly drawn), for which the growth in test [1] was 39.6%; in test [2], -13.3% (active); in test [3], 34.1%; in test [4], 24.3%; in test [5], 40.5%; in test [6], -0.91% (active). In addition, the results for the growth in test [7] and in test [8] were 11.5% and 19.5%, respectively.
Consider `COc1ccc(-c2nsc3c2NC(=O)CC3c2cccc(F)c2)cc1` (stereo not drawn), for which the growth in test [1] was 55.7%; in test [2], 70.5%; in test [3], 51.6%; in test [4], 66.2%; in test [5], 38.5%; in test [6] it was 28.7%. Besides, the growth was 49.5% in test [7] and 41.6% in test [8].
For the compound `NS(=O)(=O)c1ccc(N2N=C(c3cccs3)CC2c2ccccc2O)cc1` (stereo not drawn), the growth in test [1] is 16.5%; in test [2] it was 34.9%; in test [3], 23.5%; in test [4] it was 15.9%; in test [5] it was 24.2%; in test [6], -13.2% (active). Further, the values for the growth in test [7] and in test [8] were 4.36% (active) and 8.13% (active), respectively.
As to `CCCOC(=O)C1c2cc3c(cc2CC(C)C1C(=O)OCCC)OCO3` (stereo not drawn), the growth in test [1] was 104%; in test [2], 65.7%; in test [3], 94.2%; in test [4], 101%; in test [6] it was 99.8%; in test [8], 90.9%.
Regarding `Cc1cc(Cl)c2ccc(N(C)C)cc2n1`, the growth in test [1] is 98%; in test [2], 84.4%; in test [3], 109%; in test [4], 97.6%; in test [5], 93%; in test [6] it was 92.6%. Further, the figures for the growth in test [7] and in test [8] were 95.9% and 84.7%, respectively.
Regarding `Cc1ccc2cc3c(NC(=O)c4cccnc4)nn(C)c3nc2c1`, the growth in test [1] is 101%; in test [2], 78.6%; in test [3], 103%; in test [4] it was 89%; in test [6] it was 91.7%; in test [7], 72.2%. In addition, the growth in test [8] was 94.3%.
For `Nc1nc(N)c2c(n1)NC(c1sc(Cl)nc1Cl)CC(c1ccccc1)=N2` (stereo not drawn), the growth is 48.7% in test [1]; 46.6% in test [2]; 70.8% in test [3]; 61.5% in test [4]; 44.8% in test [5]; 19.7% in test [6]. The growth in test [7] is 38.9%; in test [8], 26%.
`c1ccc2c(Cc3csc4ccccc34)csc2c1`: the growth in test [1] was 97.1%; in test [3], 106%; in test [5], 81.2%; in test [6] it was 107%; in test [7], 94.2%; in test [8] it was 87%.
On to `COc1ccc(C(=O)/C=C/c2cn(-c3ccccc3)nc2-c2cccc(Nc3ccnc4cc(Cl)ccc34)c2)cc1`, for which the growth is 89.8% in test [1]; 86.6% in test [2]; 120% in test [3]; 103% in test [4]; 94.8% in test [6]; 48.3% in test [7]. In addition, the growth in test [8] is 104%.
For the compound `Oc1ccc(Nc2ncnc3c2sc2ncccc23)cc1`, the growth was 17.1% in test [1]; -9.84% (active) in test [2]; 59.7% in test [3]; 9.05% (active) in test [4]; 13.1% in test [5]; 8.96% (active) in test [6]. The values for the growth in test [7] and in test [8] were 16% and 12.2%, respectively.
With `Nc1nc(N)c2c(n1)NC(c1sc(Cl)nc1Cl)CC(c1ccc3c(c1)OCO3)=N2` (stereo not drawn), the growth in test [1] is 35.2%; in test [2] it was 30.4%; in test [3], 50.6%; in test [4], 45%; in test [6], -2.91% (active); in test [7], 11.1%. Also, the growth in test [8] was 25.3%.
Take `[Ag].[Ag].[NH-]S(=O)(=O)c1ccc(N=Nc2cc(N=Nc3ccc(S([NH-])(=O)=O)cc3)c3c(NC(=O)C(Cl)Cl)cccc3c2OC(=O)C(Cl)Cl)cc1.[c-]1nccs1.[c-]1nccs1`: the growth in test [1] was 89.6%; in test [3], 108%; in test [4], 52.3%; in test [5] it was 59.1%; in test [6], 101%; in test [7], 44.7%. In addition, in test [8], the growth was 78.4%.
For `C=CCn1c(C)nc2cc(Nc3nc(N4CCOCC4)nc4nc[nH]c34)ccc21`, the growth in test [1] was 84.3%; in test [2], 87.4%; in test [3] it was 92.4%; in test [4] it was 93.7%; in test [5], 93.8%; in test [6] it was 37.5%. The growth is 89.9% in test [7] and 74.4% in test [8].
Take `CCOC(=O)c1ccccc1SC(C[N+](=O)[O-])c1ccccc1` (stereo not drawn): the growth in test [1] was 93.4%; in test [2] it was 99.4%; in test [3], 92.9%; in test [4], 88.7%; in test [5], 92.5%; in test [6] it was 87%. Also, the figures for the growth in test [7] and in test [8] were 65.5% and 94.3%, respectively.
`CCCCCCCCCCCCCCCc1cc(O)ccc1[N+](=O)[O-]`: the growth in test [1] is 75.5%; in test [2], 58.6%; in test [3], 112%; in test [4], 91.9%; in test [5] it was 72.9%; in test [6], 98%. Further, the values for the growth in test [7] and in test [8] were 9.46% (active) and 32.2%, respectively.
On to `COc1cc(C2CC(c3ccc(Cl)cc3)=NN2C=O)ccc1OS(=O)(=O)c1ccc(C)cc1` (stereo not drawn), for which the growth is 97.1% in test [1]; 85.2% in test [2]; 110% in test [3]; 90.9% in test [4]; 81.4% in test [5]; 74.1% in test [6]. In addition, the figures for the growth in test [7] and in test [8] were 76.3% and 91.5%, respectively.
In the case of `Cc1cc(C)c2c(n1)sc1c(Nc3ccc(Cl)cc3Cl)ncnc12`, the growth in test [1] was 13.5%; in test [3], 56.7%; in test [4] it was 11.7%; in test [5], 12.9%; in test [6], 15.6%; in test [7], 16.1%. Further, the growth in test [8] is 11.6%.
Take `Cc1cc(C)c2c(n1)sc1c(Nc3ccc(O)cc3)ncnc12`: the growth in test [1] was 21.5%; in test [2], -10.3% (active); in test [3], 59.1%; in test [4], 16%; in test [5], 15.8%; in test [6], 18.6%. Besides, the growth in test [7] is 16.6%; in test [8] it was 14.3%.
For `COc1cc(C2C=C(C)N=C3SC=NN32)cc(OC)c1OC` (stereo not drawn), the growth in test [1] was 100%; in test [2] it was 99.5%; in test [3], 109%; in test [4], 102%; in test [5], 99%; in test [6] it was 90.9%. In addition, the figures for the growth in test [7] and in test [8] were 90.7% and 97.2%, respectively.
With `COc1cc(C(=O)/C=C/c2cn(-c3ccccc3)nc2-c2cccc(Nc3ccnc4cc(Cl)ccc34)c2)cc(OC)c1OC`, the growth is 90.9% in test [1]; 86.4% in test [2]; 133% in test [3]; 108% in test [4]; 103% in test [5]; 99.6% in test [6]. For the same compound, the growth is 21% in test [7] and 63.3% in test [8].
